This is an account of results in PubChem BioAssay.

Experiment [1] deals with PRMT1 (protein arginine N-methyltransferase 1). As to the kind of experiment: small molecules binding arginine methyltransferase PRMT1 – biochemical, small-molecule microarray, 635 nm fluorescence, primary screen (AID 1088).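 Note: binding of Prmt1 protein to compounds spotted on small-molecule microarray slides.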 The note with it: higher = more signal.
Experiment [2] can be described thus: growth effects on S. cerevisiae YJM789 – YJM789 clinical isolate, OD600, 24 h, basal, primary screen (AID 1089).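 Note: growth of clinical yeast isolate S. cerevisiae YJM 789 seeded 1000 cells per well; test concentration not given here.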 The conditions noted are these: higher = more signal, called active from +8 up or from −8 down.
Experiment [3] in a line: S. pombe growth modifiers, basal conditions – strain 972, OD600, 24 h, no modulator, primary screen (AID 1090).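 Note: basal condition with compound alone and no growth modifier present; test concentration not given here.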 The conditions noted are these: S. pombe 972 growth, higher = more signal, called active from +8 up or from −8 down.
The nature of experiment [4]: budding yeast growth modifiers under rapamycin – strain BY4716, OD600, 96 h, primary screen (AID 1091). Note: test concentration not given here. The note with it: S. cerevisiae BY4716 + rapamycin, higher = more signal, called active from +8 up or from −8 down.
The target of experiment [5] is Torsin-1A-interacting protein 2 (Homo sapiens) (UniProt Q8NFQ8). As to the kind of experiment: small molecules binding lysate-expressed LULL1 – cell lysate, human LULL1 lysate, 635/667 nm fluorescence, primary screen (AID 1092).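 Note: probe is lysate of COS7 cells overexpressing human LULL1; score merges per-feature 667 nm fluorescence with signal-to-noise.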 The note with it: small-molecule microarray, hLULL1 lysate binding, 635 nm fluorescence; higher = more signal.
Experiment [6] in a line: optical density change of DRC41 E. coli – strain DRC41, OD650, 24 h, E. coli filamentation project, primary screen (AID 1093).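 Note: MC1000 strain lacking acrAB efflux and sulA so SOS filamentation is blocked; test concentration not given here.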 The conditions noted are these: E. coli DRC41 growth, higher = more signal, called active from +8 up or from −8 down.
The nature of experiment [7]: probe aLefty2 binding to arrayed compounds – biochemical, biotinylated probe, 635/667 nm fluorescence, primary screen (AID 1094).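 Note: score merges spot fluorescence near 667 nm with spot signal-to-noise ratio.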 The note with it: small-molecule microarray, higher = more signal.
In experiment [8] the test system is Noggin (protein binding on small-molecule microarray). As to the kind of experiment: small molecules binding Noggin protein – biochemical, 635/667 nm fluorescence, primary screen (AID 1095).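 Note: score merges 667 nm feature fluorescence with signal to noise over triplicate slides.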 The conditions noted are these: 635 nm fluorescence, higher = more signal.
In experiment [9] the target is Neurogenic locus notch homolog protein 3 (Homo sapiens) (UniProt Q9UM47). As to the kind of experiment: small molecules binding NOTCH3 protein – biochemical, 635/667 nm fluorescence, primary screen (AID 1096). The conditions noted are these: small-molecule microarray, 635 nm fluorescence, higher = more signal.
A short description of experiment [10]: probe aEGFR binding to arrayed compounds – biochemical, biotinylated probe, 635/667 nm fluorescence, primary screen (AID 1097).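 Note: probe is a biotinylated anti-EGFR antibody binding compounds printed on slides; score combines fluorescence near 667 nm and signal to noise of each spot.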 The conditions noted are these: small-molecule microarray, higher = more signal.
The subject of experiment [11] is Plasmodium falciparum Sir2 (PF13_0152, Sir2A). As to the kind of experiment: Plasmodium falciparum Sir2A binding compounds – biochemical, small-molecule microarray, 635 nm fluorescence, primary screen (AID 1098).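 Note: score merges spot fluorescence intensity with its signal-to-noise ratio.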 The note with it: fluorescence 635 nm, higher = more signal.
Experiment [12] in a line: probe aDKK1 binding to arrayed compounds – biochemical, biotinylated probe, 635/667 nm fluorescence, primary screen (AID 1099).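 Note: score merges 667nm spot fluorescence with signal to noise across triplicate slides; reference of the scale not given here.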 The conditions noted are these: small-molecule microarray, higher = more signal.
A short description of experiment [13]: probe aCHRDL2 binding to arrayed compounds – biochemical, biotinylated probe, 635/667 nm fluorescence, primary screen (AID 1100). The conditions noted are these: small-molecule microarray, higher = more signal.
The nature of experiment [14]: change in splice reporter luminescence, either direction, cell-based, HEK293, spliceosome inhibition project, primary screen (AID 1101).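 Note: HEK293 cells carrying a splicing-competent luciferase reporter gene; test concentration not given here.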 The conditions noted are these: HEK293 splicing luciferase reporter, 24 h, higher = more signal, called active from +8 up or from −8 down. Background: A reporter such as luciferase makes a cellular process visible.
Experiment [15] deals with Fibroblast growth factor 10 (Homo sapiens) (UniProt O15520). As to the kind of experiment: compounds binding fibroblast growth factor 10 – biochemical, small-molecule microarray, 635 nm fluorescence, primary screen (AID 1102). The note with it: FGF10 binding, fluorescence 635 nm, higher = more signal.
Experiment [16] deals with glycogen synthase kinase-3 (GSK3A per assay name; protocol says GSK3B). As to the kind of experiment: compounds binding glycogen synthase kinase-3 – biochemical, small-molecule microarray, 635 nm fluorescence, GSK3A, primary screen (AID 1103). Note: the record names both GSK3A and GSK3B. The conditions noted are these: fluorescence 635 nm, higher = more signal.
In experiment [17] the target is Epidermal growth factor receptor (Homo sapiens) (UniProt P00533). As to the kind of experiment: compounds binding epidermal growth factor receptor – biochemical, small-molecule microarray, 635 nm fluorescence, primary screen (AID 1104).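 Note: score merges 667 nm emission intensity with spot signal to noise over triplicate slides.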 The note with it: EGFR binding, higher = more signal.
Experiment [18] concerns the target Follistatin-related protein 3 (Homo sapiens) (UniProt O95633). As to the kind of experiment: compounds binding follistatin-related protein 3 – biochemical, small-molecule microarray, 635 nm fluorescence, primary screen (AID 1105).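 Note: score merges emission near 667 nm and signal to noise per printed spot across three slides.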 The note with it: FSTL3 binding, higher = more signal.
The target in experiment [19] is Dickkopf-related protein 1 (Homo sapiens) (UniProt O94907). As to the kind of experiment: small molecules binding DKK1 protein – biochemical, small-molecule microarray, 635 nm fluorescence scan, primary screen (AID 1106).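 Note: score merges emission near 667 nm with signal to noise over three replicate slides.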 The note with it: higher = more signal.
Experiment [20] relates to Inhibin beta A chain (activin A). As to the kind of experiment: small molecules binding activin A – biochemical, small-molecule microarray, 635 nm fluorescence scan, primary screen (AID 1107).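 Note: mouse activin A protein probed at 4.33 µg/mL on printed slides; score merges bound-protein fluorescence near 667 nm with spot signal-to-noise.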 The note with it: INHBA, higher = more signal.

Active and inactive are the calls of the source.

Epidermal growth factor receptor (Homo sapiens), sequence (P00533 whole entry, looked up): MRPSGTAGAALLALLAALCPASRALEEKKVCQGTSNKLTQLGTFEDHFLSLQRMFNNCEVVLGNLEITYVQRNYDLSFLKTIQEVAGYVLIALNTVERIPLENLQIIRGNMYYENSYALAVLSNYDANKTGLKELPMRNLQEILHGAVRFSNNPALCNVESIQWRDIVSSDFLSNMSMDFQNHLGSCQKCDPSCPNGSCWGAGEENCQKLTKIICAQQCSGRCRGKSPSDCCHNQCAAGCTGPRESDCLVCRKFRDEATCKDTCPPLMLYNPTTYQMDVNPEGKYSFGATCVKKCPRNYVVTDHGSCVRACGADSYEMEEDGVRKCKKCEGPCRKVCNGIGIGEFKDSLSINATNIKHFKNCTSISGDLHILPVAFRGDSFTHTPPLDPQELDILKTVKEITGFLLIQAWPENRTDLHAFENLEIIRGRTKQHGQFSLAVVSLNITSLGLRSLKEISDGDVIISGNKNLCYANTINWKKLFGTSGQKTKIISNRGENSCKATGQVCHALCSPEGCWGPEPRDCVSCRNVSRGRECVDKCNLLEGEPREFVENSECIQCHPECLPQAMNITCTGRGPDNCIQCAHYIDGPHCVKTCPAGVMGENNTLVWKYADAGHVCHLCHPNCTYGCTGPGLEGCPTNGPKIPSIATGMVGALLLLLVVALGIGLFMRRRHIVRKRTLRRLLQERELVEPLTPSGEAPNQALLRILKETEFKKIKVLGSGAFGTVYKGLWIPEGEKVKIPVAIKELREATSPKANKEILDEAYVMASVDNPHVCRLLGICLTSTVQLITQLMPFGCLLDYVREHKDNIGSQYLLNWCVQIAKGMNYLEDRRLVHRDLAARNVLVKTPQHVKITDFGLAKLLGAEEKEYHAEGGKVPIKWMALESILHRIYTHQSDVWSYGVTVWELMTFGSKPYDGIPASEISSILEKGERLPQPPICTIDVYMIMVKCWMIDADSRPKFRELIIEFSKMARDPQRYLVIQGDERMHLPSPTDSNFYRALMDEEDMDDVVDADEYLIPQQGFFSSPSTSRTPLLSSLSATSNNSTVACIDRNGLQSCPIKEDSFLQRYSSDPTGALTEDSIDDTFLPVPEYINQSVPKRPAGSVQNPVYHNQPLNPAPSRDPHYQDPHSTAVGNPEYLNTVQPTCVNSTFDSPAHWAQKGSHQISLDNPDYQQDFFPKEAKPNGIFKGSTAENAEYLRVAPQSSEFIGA
Neurogenic locus notch homolog protein 3 (Homo sapiens), sequence (Q9UM47 whole entry, looked up): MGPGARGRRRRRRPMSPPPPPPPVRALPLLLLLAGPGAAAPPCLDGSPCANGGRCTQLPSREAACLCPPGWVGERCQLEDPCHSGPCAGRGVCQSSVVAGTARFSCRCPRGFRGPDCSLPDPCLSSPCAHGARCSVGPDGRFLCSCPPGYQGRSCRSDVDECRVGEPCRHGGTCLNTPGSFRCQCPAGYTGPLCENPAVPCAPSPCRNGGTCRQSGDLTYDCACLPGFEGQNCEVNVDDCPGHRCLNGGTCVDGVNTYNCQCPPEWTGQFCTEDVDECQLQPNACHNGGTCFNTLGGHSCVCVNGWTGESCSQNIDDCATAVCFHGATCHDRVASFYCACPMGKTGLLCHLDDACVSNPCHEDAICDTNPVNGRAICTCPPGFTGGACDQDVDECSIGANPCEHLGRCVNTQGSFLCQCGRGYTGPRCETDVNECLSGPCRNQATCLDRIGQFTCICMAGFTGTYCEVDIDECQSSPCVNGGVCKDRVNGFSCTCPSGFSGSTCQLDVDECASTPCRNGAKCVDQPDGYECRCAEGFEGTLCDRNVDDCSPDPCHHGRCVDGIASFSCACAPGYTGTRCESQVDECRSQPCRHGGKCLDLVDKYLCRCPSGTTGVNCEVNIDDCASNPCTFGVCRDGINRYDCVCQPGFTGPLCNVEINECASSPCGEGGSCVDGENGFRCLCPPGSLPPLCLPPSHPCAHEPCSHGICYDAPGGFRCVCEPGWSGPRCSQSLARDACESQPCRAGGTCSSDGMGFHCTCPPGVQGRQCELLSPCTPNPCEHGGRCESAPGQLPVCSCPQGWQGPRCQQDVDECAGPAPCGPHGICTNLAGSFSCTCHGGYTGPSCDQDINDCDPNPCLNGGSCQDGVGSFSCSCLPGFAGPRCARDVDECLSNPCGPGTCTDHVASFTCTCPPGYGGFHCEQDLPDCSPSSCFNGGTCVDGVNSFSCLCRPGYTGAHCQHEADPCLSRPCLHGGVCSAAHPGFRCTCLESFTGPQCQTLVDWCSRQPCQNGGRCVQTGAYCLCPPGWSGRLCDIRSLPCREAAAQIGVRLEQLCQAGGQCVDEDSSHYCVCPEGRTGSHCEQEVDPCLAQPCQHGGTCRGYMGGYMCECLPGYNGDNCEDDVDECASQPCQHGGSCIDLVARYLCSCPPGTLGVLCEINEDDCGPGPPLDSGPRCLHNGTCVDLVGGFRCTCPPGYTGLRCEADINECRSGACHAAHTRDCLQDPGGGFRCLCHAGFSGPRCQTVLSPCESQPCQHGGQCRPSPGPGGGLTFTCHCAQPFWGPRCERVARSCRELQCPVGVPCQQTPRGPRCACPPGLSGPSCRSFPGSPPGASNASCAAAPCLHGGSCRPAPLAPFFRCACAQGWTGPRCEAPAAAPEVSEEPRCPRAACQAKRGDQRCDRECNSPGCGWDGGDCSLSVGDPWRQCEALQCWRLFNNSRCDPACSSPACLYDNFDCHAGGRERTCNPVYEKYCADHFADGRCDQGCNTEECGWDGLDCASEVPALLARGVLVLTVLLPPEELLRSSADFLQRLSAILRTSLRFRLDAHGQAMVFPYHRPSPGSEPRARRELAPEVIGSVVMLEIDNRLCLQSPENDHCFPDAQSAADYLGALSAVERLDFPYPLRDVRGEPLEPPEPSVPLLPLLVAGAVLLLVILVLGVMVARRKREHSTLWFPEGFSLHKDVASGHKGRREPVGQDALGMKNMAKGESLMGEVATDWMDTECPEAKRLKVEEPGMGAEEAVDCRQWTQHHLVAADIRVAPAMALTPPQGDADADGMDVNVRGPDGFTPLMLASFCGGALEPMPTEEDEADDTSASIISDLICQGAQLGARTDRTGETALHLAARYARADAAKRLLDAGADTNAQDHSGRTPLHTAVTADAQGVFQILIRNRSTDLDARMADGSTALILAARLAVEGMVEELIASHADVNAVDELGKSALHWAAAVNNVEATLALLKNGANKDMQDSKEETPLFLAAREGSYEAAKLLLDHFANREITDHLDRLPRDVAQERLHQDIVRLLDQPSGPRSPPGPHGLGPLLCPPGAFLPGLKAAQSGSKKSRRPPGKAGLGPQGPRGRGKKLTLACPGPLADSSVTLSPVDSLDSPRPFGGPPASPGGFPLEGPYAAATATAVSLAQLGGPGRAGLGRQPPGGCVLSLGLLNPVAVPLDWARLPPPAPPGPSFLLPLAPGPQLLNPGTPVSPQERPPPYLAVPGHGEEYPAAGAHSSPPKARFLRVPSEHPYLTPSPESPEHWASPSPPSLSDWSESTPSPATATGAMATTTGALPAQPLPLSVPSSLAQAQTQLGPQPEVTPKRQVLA
Torsin-1A-interacting protein 2 (Homo sapiens), sequence (Q8NFQ8 whole entry, looked up): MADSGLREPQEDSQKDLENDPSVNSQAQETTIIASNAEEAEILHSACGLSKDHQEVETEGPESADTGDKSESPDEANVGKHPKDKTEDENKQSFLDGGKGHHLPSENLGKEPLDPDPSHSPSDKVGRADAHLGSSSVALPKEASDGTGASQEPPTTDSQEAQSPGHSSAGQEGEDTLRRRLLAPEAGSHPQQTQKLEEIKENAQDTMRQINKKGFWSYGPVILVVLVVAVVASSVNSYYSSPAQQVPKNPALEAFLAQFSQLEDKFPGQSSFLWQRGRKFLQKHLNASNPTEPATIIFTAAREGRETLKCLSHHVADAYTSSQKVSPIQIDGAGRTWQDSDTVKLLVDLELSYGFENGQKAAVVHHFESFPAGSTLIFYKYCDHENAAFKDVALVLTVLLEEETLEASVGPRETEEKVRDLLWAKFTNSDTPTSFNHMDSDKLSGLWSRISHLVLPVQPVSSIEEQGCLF
Follistatin-related protein 3 (Homo sapiens), sequence (O95633 whole entry, looked up): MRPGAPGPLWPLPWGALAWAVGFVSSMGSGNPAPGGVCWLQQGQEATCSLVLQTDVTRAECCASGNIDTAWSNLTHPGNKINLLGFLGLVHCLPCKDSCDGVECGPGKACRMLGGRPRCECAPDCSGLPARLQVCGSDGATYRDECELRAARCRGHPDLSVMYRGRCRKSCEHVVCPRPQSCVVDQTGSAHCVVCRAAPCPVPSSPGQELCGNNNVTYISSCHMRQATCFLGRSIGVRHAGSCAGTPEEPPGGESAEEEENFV
Fibroblast growth factor 10 (Homo sapiens), sequence (O15520 whole entry, looked up): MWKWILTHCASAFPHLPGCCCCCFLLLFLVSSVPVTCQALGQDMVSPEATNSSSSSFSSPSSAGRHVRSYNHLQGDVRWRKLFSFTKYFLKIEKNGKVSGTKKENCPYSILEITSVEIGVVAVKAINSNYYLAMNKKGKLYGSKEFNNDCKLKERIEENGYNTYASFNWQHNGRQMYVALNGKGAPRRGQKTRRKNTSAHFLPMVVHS
Dickkopf-related protein 1 (Homo sapiens), sequence (O94907 whole entry, looked up): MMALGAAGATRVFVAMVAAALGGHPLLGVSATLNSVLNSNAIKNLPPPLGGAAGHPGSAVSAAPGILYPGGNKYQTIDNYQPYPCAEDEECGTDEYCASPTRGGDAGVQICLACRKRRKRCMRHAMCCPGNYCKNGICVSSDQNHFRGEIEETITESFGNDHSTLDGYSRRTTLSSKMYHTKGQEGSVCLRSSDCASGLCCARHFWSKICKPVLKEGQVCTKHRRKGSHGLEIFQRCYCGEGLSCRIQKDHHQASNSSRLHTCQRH

For the molecule `COC(=O)[C@@H]1CC[C@H](C)[C@@H](c2ccc(C)cc2)N1C(=O)c1ccc(C=NOC[C@@H](C)[C@H](OCc2ccccc2)C(C)C)cc1`, the composite z-score was 1.55 in [1]; 1.3 in experiment [5]; -0.244 in [7]; 0.573 in experiment [8]; 1.09 in [9]; 0.102 in [10]. In addition, the composite z-score in [11] was 0.854; in experiment [12], 0.0975; in experiment [13], -0.233; in [15], 0.532; in experiment [16] it was 1.16; in experiment [17], 0.814. Besides, the composite z-score is 0.804 in experiment [18], 0.414 in experiment [19] and -0.182 in experiment [20]. Moreover, the z-score is -2.56 (inactive) in experiment [2]; -6.29 (inactive) in [3]; -1.51 (inactive) in experiment [4]; 0.862 (inactive) in experiment [6]; -1.12 (inactive) in [14].

As to `C[C@H]1COC(=O)[C@@H]2CCCN2C(=O)[C@@H](C)COC(=O)[C@H](Cc2ccccc2)NC1=O`, the composite z-score is 0.907 in experiment [1]; 1.24 in [5]; -0.141 in experiment [7]; 0.396 in experiment [8]; 0.889 in experiment [9]; 0.081 in experiment [10]. The composite z-score in experiment [11] is 0.878; in experiment [12], -0.275; in [13], -0.647; in [15] it was 0.338; in [16], 0.727; in experiment [17], 0.911. In addition, the results for the composite z-score in experiment [18], in [19] and in experiment [20] were 0.511, 0.374 and -0.372, respectively. Moreover, the z-score in experiment [2] is -0.801 (inactive); in experiment [3], 0.103 (inactive); in [4] it was -1.2 (inactive); in experiment [6], 0.0412 (inactive); in experiment [14] it was 0.282 (inactive).

As for `COCCNC(=O)OCC1CCCC2(CC(OC(=O)NCc3ccc4c(c3)OCO4)CC(CCC(=O)N[C@@H](C)C(=O)OC)O2)O1` (stereo not given in full), the composite z-score in [1] is 1.52; in experiment [5], 1.55; in [7] it was -0.161; in experiment [8], 0.54; in experiment [9], 1.1; in experiment [10] it was -0.0286. Also, the composite z-score in experiment [11] was 0.742; in [12] it was -0.205; in experiment [13], -0.634; in experiment [15], 0.696; in [16] it was 0.953; in experiment [17], 0.696. Besides, the composite z-score is 1.31 in [18], 0.518 in [19] and 0.0253 in [20]. Also, the z-score in experiment [2] was -0.05 (inactive); in experiment [3], 1.02 (inactive); in experiment [4], -0.62 (inactive); in [6] it was -0.427 (inactive); in experiment [14], 0.442 (inactive).

Consider `CON=Cc1ccc(C(=O)N2[C@H](c3ccc(C)cc3)[C@@H](C)CC[C@H]2C(=O)OC)cc1`, for which the composite z-score in [1] was 1.17; in experiment [5], 1.23; in [7] it was -0.293; in [8] it was 0.292; in [9], 0.772; in experiment [10], -0.262. The composite z-score was 0.365 in experiment [11]; -0.254 in experiment [12]; -0.541 in [13]; 0.52 in experiment [15]; 0.873 in experiment [16]; 0.594 in experiment [17]. Also, the composite z-score was 0.512 in experiment [18], 0.573 in experiment [19] and 0.339 in experiment [20]. Further, the z-score is -0.0099 (inactive) in [2]; -2 (inactive) in experiment [3]; -0.637 (inactive) in [4]; 0.823 (inactive) in experiment [6]; 0.224 (inactive) in experiment [14].

As for `O=C(C=Cc1ccc2c(c1)OCO2)c1ccc(F)cc1`, the composite z-score in experiment [1] was -0.458; in experiment [5], -0.779; in experiment [7], -0.132; in experiment [8], 0.87; in experiment [9], 0.142; in [10], 0.131. In addition, the composite z-score in experiment [11] is 0.818; in experiment [12], -0.136; in experiment [13] it was -0.459; in experiment [15], 0.498; in experiment [16], -0.296; in experiment [17] it was 0.549. The composite z-score in [18] turned out to be 0.801; in experiment [19], 1.52; in [20], 0.239. Further, the z-score is -0.935 (inactive) in experiment [2]; -15.1 (active) in [3]; 3.87 (inactive) in [4]; 0.704 (inactive) in experiment [6]; -0.603 (inactive) in [14].
